Source: PubChem BioAssay AID1159580 (chemical genetic matrix, 2015)
Among all 5,500 compounds or so, about 2,000 (36%) were called active. Not shown: some 18% with an inconclusive outcome. Cut-off read from the data, not from the text of the source: active = normalized growth mostly below about 0.91 (no sharp cut-off); inconclusive = no clear call, values can overlap the other calls; inactive = mostly above about 0.92. The list shows a part of the results.

Assay: chemical genetic growth profiling, strain panel (AID 1159580);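 note: tested at 20 µM; growth read once vehicle control cultures reached saturation at 30 °C; 1 = growth at the plate median or of vehicle wells; lower values mean less growth of the strain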
Conditions: S. cerevisiae deletion strains, growth OD

Measured: normalized growth

O=c1ccc2ccc(O)c(O)c2o1
inactive: locus YAL021C, strain ccr4, active compounds read low 1.01 | locus YAL026C, strain drs2, active compounds read low 1.01 | locus YAL030W, strain snc1, active compounds read low 1.01 | locus YAL040C, strain CLN3, active compounds read low 0.995 | locus YBL061C, strain skt5, active compounds read low 1 | locus YBR009C, strain hhf1, active compounds read low 1 | locus YBR023C, strain chs3, active compounds read low 1 | locus YBR171W, strain sec66, active compounds read low 1 | locus YBR231C, strain swc5, active compounds read low 0.98 | locus YBR279W, strain paf1, active compounds read low 1.01 | locus YCL011C, strain gbp2, active compounds read low 1.03 | locus YCL016C, strain dcc1, active compounds read low 0.996 | locus YCL061C, strain MRC1 (second series), active compounds read low 0.999 | locus YCL069W, strain vba3, active compounds read low 1.01 | locus YCR088W, strain abp1, active compounds read low 1.01 | locus YDL005C, strain med2, active compounds read low 1 | locus YDL040C, strain nat1, active compounds read low 1.01 | locus YDR001C, strain nth1, active compounds read low 1.02 | locus YDR069C, strain doa4, active compounds read low 0.982 | locus YDR137W, strain rgp1, active compounds read low 0.982 | locus YDR150W, strain NUM1, active compounds read low 0.998 | locus YDR159W, strain sac3, active compounds read low 0.966 | locus YDR195W, strain ref2 0.989 | locus YDR297W, strain sur2, active compounds read low 1 | locus YDR334W, strain swr1, active compounds read low 1.01 | locus YDR335W, strain msn5, active compounds read low 1.02 | locus YDR363W, strain ESC2, active compounds read low 0.961 | locus YDR392W, strain spt3, active compounds read low 0.934 | locus YEL003W, strain gim4, active compounds read low 1 | locus YEL037C, strain rad23, active compounds read low 1.01 | locus YEL061C, strain CIN8 (second series), active compounds read low 1.01 | locus YER002W, strain NOP16, active compounds read low 0.996 | locus YER015W, strain faa2, active compounds read low 0.999 | locus YER016W, strain bim1, active compounds read low 1.02 | locus YER111C, strain swi4, active compounds read low 0.999 | locus YER155C, strain BEM2 (second series), active compounds read low 1 | locus YFR010W, strain ubp6, active compounds read low 1.01 | locus YGL167C, strain pmr1, active compounds read low 1.01 | locus YGL173C, strain kem1, active compounds read low 1 | locus YGL227W, strain vid30, active compounds read low 1.01 | locus YGL240W, strain doc1, active compounds read low 0.986 | locus YGL253W, strain hxk2, active compounds read low 1.03 | locus YGR078C, strain PAC10, active compounds read low 0.994 | locus YGR229C, strain SMI1, active compounds read low 1.03 | locus YHR013C, strain ard1, active compounds read low 0.997 | locus YHR027C, strain rpn1, active compounds read low 1 | locus YHR030C, strain SLT2, active compounds read low 0.98 | locus YHR079C, strain IRE1, active compounds read low 0.96 | locus YHR142W, strain chs7, active compounds read low 1.05 | locus YJL092W, strain hpr5, active compounds read low 1.01 | locus YJL095W, strain BCK1 (second series), active compounds read low 1 | locus YJL095W, strain BCK1, active compounds read low 0.978 | locus YJL115W, strain asf1, active compounds read low 1.01 | locus YJL129C, strain trk1, active compounds read low 0.999 | locus YJL154C, strain vps35, active compounds read low 1.01 | locus YJL164C, strain tpk1, active compounds read low 1 | locus YJL166W, strain qcr8, active compounds read low 1.02 | locus YJL187C, strain SWE1, active compounds read low 1.02 | locus YJR066W, strain TOR1, active compounds read low 0.924 | locus YJR075W, strain HOC1, active compounds read low 1.05 | locus YKL160W, strain elf1, active compounds read low 1 | locus YKR026C, strain gcn3, active compounds read low 1.01 | locus YKR091W, strain srl3, active compounds read low 1.01 | locus YLL001W, strain dnm1, active compounds read low 0.996 | locus YLL026W, active compounds read low 1 | locus YLL041C, strain sdh2, active compounds read low 1.01 | locus YLR027C, strain aat2, active compounds read low 0.993 | locus YLR113W, strain HOG1, active compounds read low 1.01 | locus YLR221C, strain rsa3, active compounds read low 0.991 | locus YLR258W, strain gsy2, active compounds read low 1.01 | locus YLR262C, strain YPT6 (second series), active compounds read low 1.02 | locus YLR320W, strain mms22, active compounds read low 1.01 | locus YLR342W, strain FKS1, active compounds read low 1.01 | locus YLR357W, strain rsc2, active compounds read low 1 | locus YLR370C, strain arc18, active compounds read low 1.01 | locus YLR384C, strain iki3, active compounds read low 0.981 | locus YML120C, strain ndi1, active compounds read low 1 | locus YMR058W, strain fet3, active compounds read low 1.01 | locus YMR125W, strain sto1, active compounds read low 1 | locus YMR129W, active compounds read low 1.01 | locus YMR205C, strain PFK2, active compounds read low 1.01 | locus YMR231W, strain pep5, active compounds read low 0.998 | locus YMR307W, strain GAS1, active compounds read low 1.03 | locus YNL071W, strain lat1, active compounds read low 1.02 | locus YNL153C, strain GIM3, active compounds read low 1.2 | locus YNL175C, strain NOP13, active compounds read low 0.974 | locus YNL183C, strain NPR1, active compounds read low 0.94 | locus YNL197C, strain WHI3, active compounds read low 0.979 | locus YNL209W, strain ssb2, active compounds read low 0.994 | locus YNL224C, strain SQS1, active compounds read low 0.99 | locus YNL248C, strain rpa49, active compounds read low 1.04 | locus YNL322C, strain KRE1 (second series), active compounds read low 0.994 | locus YNR049C, strain mso1, active compounds read low 0.999 | locus YOR001W, strain rrp6, active compounds read low 0.979 | locus YOR070C, strain gyp1, active compounds read low 0.991 | locus YOR080W, strain dia2, active compounds read low 0.986 | locus YOR083W, strain WHI5 (second series), active compounds read low 1.02 | locus YOR083W, strain WHI5, active compounds read low 0.999 | locus YOR106W, strain vam3, active compounds read low 0.99 | locus YOR231W, strain MKK1, active compounds read low 0.966 | locus YOR265W, strain rbl2, active compounds read low 1.01 | locus YOR270C, strain vph1, active compounds read low 1 | locus YOR290C, strain snf2, active compounds read low 0.98 | locus YPL051W, strain arl3, active compounds read low 1 | locus YPL078C, strain atp4, active compounds read low 1.01 | locus YPL106C, strain sse1, active compounds read low 0.967 | locus YPL240C, strain hsp82, active compounds read low 1.01 | locus YPL256C, strain CLN2, active compounds read low 0.989
